TR SRC2 fluor cs: Total Fluorescence Counterscreen for Inhibitors of the Interaction of Thyroid Hormone Receptor and Steroid Receptor Coregulator 2; TRb/SRC2 Texas Red total fluorescence interference; Potency, µM (series often up to 106 µM), for inactives: at the top dose fluorescence change, negative = quenching; 280,000 compounds, 0.29% hits; active means well fitted curve in either direction with a large enough effect; inconclusive means small, poorly fitted or top-dose-only effect; further: potency means the concentration at half of the fitted maximal effect
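Human TRb ligand-binding domain at 0.6 uM with 20 nM Texas Red SRC2 peptide in Tris buffer containing 1 uM T3 and 5% DMSO, incubated with compound 5 h at ambient temperature. Total fluorescence (555/632 nm) calculated as parallel + 2 × perpendicular.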
TRb SRC2 PPI: qHTS for Inhibitors of the Interaction of Thyroid Hormone Receptor and Steroid Receptor Coregulator 2 | Thyroid hormone receptor beta (Homo sapiens), P10828 | TRbeta-SRC2 peptide binding, fluorescence polarization; receptor liganded with 1 µM T3 | Potency, µM (top dose mostly 106 µM), for inactives: top-dose activity change, negative = inhibition, hits mostly inhibitors | 280,000 compounds, 0.065% hits;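 further: potency means the concentration at half of the fitted maximal effect; plate controls were bound peptide for no effect and peptide without receptor for full effect; nearly all actives have a fitted effect of over 50% in size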
Target sequence (P10828 whole entry, looked up): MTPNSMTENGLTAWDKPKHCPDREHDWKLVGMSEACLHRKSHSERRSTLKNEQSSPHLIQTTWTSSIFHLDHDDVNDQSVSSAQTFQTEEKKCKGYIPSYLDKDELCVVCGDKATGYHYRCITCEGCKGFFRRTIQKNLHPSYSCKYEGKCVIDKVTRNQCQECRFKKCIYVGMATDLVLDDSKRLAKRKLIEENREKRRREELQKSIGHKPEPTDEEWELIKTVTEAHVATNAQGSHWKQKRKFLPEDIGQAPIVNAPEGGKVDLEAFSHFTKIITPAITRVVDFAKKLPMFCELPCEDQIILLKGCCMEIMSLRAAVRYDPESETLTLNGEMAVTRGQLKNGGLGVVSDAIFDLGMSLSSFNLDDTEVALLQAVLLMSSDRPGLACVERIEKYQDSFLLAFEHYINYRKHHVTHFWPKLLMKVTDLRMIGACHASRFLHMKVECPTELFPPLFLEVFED
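Polarization signal, normalized between peptide-alone and full complex controls, measured compound effects on T3-liganded human TRb LBD (0.6 uM) binding 20 nM Texas Red SRC2 peptide after 5 hr.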
Tau fluor counter: Counterscreen qHTS for Inhibitors of Tau Fibril Formation, Fluorescence Polarization; tau K18 P301L Alexa594 fluorescence, heparin fibrillization; Potency, µM (titrated, usually from 57.7 µM), without a hit: at the highest dose activity change, negative = decrease; 280,000 compounds, 0.93% hits; further: potency means the concentration at half of the fitted maximal effect; nearly all actives have a fitted effect of over 55% in size
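Human tau K18 P301L (15 uM unlabeled, 0.24 uM Alexa 594-labeled) in 100 mM sodium acetate pH 7 with 20 uM heparin, 6 hr at 37 C. ThT 30 uM added, 1 hr ambient; Alexa 594 FP and total fluorescence read at 555/632 nm.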
PNC inhibitor: High Content Assay for Compounds that inhibit the Assembly of the Perinucleolar Compartment | PC3M PTB-GFP, PNC prevalence imaging, 16 h; stronger effect = lower value | activity change (PNC), negative = inhibition, % at 10 µM | 140,000 compounds, 3.1% hits;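 active means readout at or below -70, meaning at least 70% loss of cells showing the perinucleolar compartment, a nuclear body marking cancer cells; inconclusive means readout between -30 and a set limit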;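 further: plate controls were DMSO wells for no effect and camptothecin positive control wells for full effect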
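PC3M cells stably expressing PTB-GFP, 750–1000 cells/well, treated 16 h at 37 °C with compound (23 nl of library stock), in duplicate. After paraformaldehyde fixation and Hoechst stain, imaged at 20x; PNC prevalence scored by image analysis.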
Tau fibril ThT: qHTS for Inhibitors of Tau Fibril Formation, Thioflavin T Binding; Microtubule-associated protein tau (Homo sapiens), P10636; recombinant tau K18 P301L (four-repeat tau fragment), heparin-induced fibrillization, ThT fluorescence; Potency, µM (titrated, usually from 57.4 µM), without a hit: at the highest dose activity, negative = inhibition, hits mostly inhibitors; 270,000 compounds, 2.1% hits; AID 1460, 2008; further: potency means the concentration at half of the fitted maximal effect; nearly all actives have a fitted effect of over 55% in size
Target sequence (P10636 561-689 P618L limits assumed): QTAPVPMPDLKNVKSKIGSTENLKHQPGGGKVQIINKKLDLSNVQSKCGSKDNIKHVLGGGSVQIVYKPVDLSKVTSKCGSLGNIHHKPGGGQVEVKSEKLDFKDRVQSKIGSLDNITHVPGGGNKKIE
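In this qHTS, human K18 P301L tau is incubated with compound and heparin for 6 hr at 37 C, and Thioflavin T fluorescence then reports fibril load.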
Tau FP inhib: qHTS for Inhibitors of Tau Fibril Formation, Fluorescence Polarization; Microtubule-associated protein tau (Homo sapiens), P10636; K18 P301L tau heparin fibrillization, Alexa594 FP, 6 h; Potency, µM (top dose mostly 57.7 µM), inactives show at the highest dose activity, negative = inhibition, usual class: inhibitors; 280,000 compounds, 0.39% hits; AID 1468, 2008; further: potency means the concentration at half of the fitted maximal effect; nearly all actives have a fitted effect of over 55% in size
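Read-out: fluorescence polarization of Alexa 594-labeled tau (0.24 uM), 555 nm excitation, 632 nm emission. Mixtures held 15 uM unlabeled K18 P301L, compound and 20 uM heparin, pH 7 acetate buffer, incubated 6 hr at 37 C.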
An asterisk follows results filed as active; ? = inconclusive; / = not tested or not shown; [ ] = another dose, or the depositor's remark. Shown are actives, neighbours in structure and some others; about 4.6% of the full set was active somewhere. Unless noted, the call rests on the fitted dose curve; in most records, active means well fitted curve in the direction sought with a large enough effect; inconclusive means small, poorly fitted or top-dose-only effect, or another doubt; inactive means no such curve, though single readings can be large; an effect the other way counts as inactive or inconclusive. Unless noted, on the % scale 0 is the no-effect control and ±100 the full control effect.

SMILES	TR SRC2 fluor cs	TRb SRC2 PPI	Tau fluor counter	PNC inhibitor	Tau fibril ThT	Tau FP inhib
Cc1cc(/C=C2\SC(=S)NC2=O)c(C)n1C1CC1	-1%	1%	-28%	127	13µM*	5%
Cc1ccc(C)c(C(=O)COc2ccc(C)nc2[N+](=O)[O-])c1	-4%	2%	?	?	16µM*	?
COC(=O)C1C/C(=N\NS(=O)(=O)c2ccc(C)cc2)c2ccsc2C1 (stereo not given)	-4%	2%	-3%	?	-3%	8%
CC(OC(=O)c1ccccc1NS(=O)(=O)c1cccc(C(F)(F)F)c1)C(=O)N(C)Cc1ccccc1 (stereo not given)	0%	0%	-19%	27	-6%	-11%
CNC(=S)N/N=C/c1ccc(-c2ccc(C(=O)O)cc2)o1	-7%	4%	-9%	/	?	-3%
O=C(CNC(=O)c1ccc(F)cc1)N/N=C/c1cn[nH]c1-c1ccccc1	-1%	3%	-14%	-90*	-11%	-11%
O=c1oc2ccccc2cc1-c1nc2ccccc2o1	-7%	8%	-7%	70	?	2%
CCOC(=O)N1CCN(c2c(-c3ccc(C(C)C)cc3)c(=O)c2=O)CC1	0%	7%	-11%	2	-12%	-2%
CC(=O)c1ccc(Nc2ccc3cc(S(=O)(=O)N4CCCC4)ccc3n2)cc1	-1%	-10%	11µM*[quencher]	/	5%	22µM*
Cc1ccc2nc(-c3ccc(Cl)c(NC(=O)c4cccc([N+](=O)[O-])c4C)c3)oc2c1	16µM*[quencher]	-2%	-17%	/	-12%	-14%
CN1CCc2c(sc3c2C(=O)NC(c2ccc(OC(=O)c4ccccc4)cc2)N3)C1 (stereo not given)	15%	-12%	-14%	/	5.6µM*	?
Cc1ccc2nsnc2c1S(=O)(=O)N(Cc1ccco1)Cc1cc2ccc(C)c(C)c2[nH]c1=O	1%	-9%	-4%	-82*	-11%	-2%
Clc1cccc(-n2ncc3c(N4CCN(Cc5ccccc5)CC4)ncnc32)c1	0%	-6%	-15%	/	-12%	-1%
COc1ccc(N2CSC3=C(C#N)C(c4cccs4)CC(=O)N3C2)cc1 (stereo not given)	3%	9%	?	?	13µM*	25µM*
Cc1oc(-c2ccccc2F)nc1CSc1nnc(C)n2c1cc1occc12	-1%	0%	-14%	/	-11%	-5%
COC(=O)c1cnc(N2CCN(c3ccccc3F)CC2)c2ccccc12	-2%	-1%	-30%	/	?	-4%
O=C(N/N=C/C=C\c1ccco1)c1cccnc1	-1%	-3%	-18%	6	?	?
CCOC(=O)CSc1nc(C)cc(C)n1	-5%	-1%	-11%	-28	-9%	-5%
Cn1nc(C(F)(F)F)c2cc(C(=O)Nc3ccc(C(F)(F)F)cc3)sc21	0%	6%	?	/	/	28µM*
COc1cc(OC)c2c(=O)cc(-c3cccnc3)oc2c1	-8%	-4%	8%	/	2%	3%
CCOc1cc(/C=C2/C(=O)N(c3ccccc3)N=C2C)ccc1OC(=O)c1cccs1	-4%	?	-23%	75	?	3%
CCOC(=O)C1=C(C)Nc2sc(C(=O)c3ccc(F)cc3)c(N)c2C1c1ccc(C(=O)OC)cc1 (stereo not given)	-3%	8%	16µM*[quencher]	24	-2%	?
COc1ccc(-n2c(N)c(C(=O)NCC3CCCO3)c3nc4ccccc4nc32)c(OC)c1 (stereo not given)	-7%	?	?	12	28µM*	-2%
COc1cc(/C=N/N2C(=O)CSC2=S)cc(Br)c1O	?	?	?	/	13µM*	?
C=CCN=c1scc(-c2ccccc2)n1/N=C/c1ccccn1	-2%	0%	-29%	-106*	?	2%
SMILES	TR SRC2 fluor cs	TRb SRC2 PPI	Tau fluor counter	PNC inhibitor	Tau fibril ThT	Tau FP inhib
O=c1[nH]ncc(N2CCN(C(c3ccccc3)c3ccccc3)CC2)c1Cl	-8%[53 µM]	4%[53 µM]	3%	-24	-11%	-4%
C=CCNC(=S)Nc1nc2c(cc1C(=O)OCC)COC(C)(C)C2	-2%	-4%	-15%	/	-14%	0%
O=C(NCc1ccc(-c2nc3ccccc3s2)cc1)c1ccco1	0.0006µM*[quencher]	-10%	0%	10	-3%	?
CCCCNc1cc(C)nc(NCc2ccccc2)n1	-1%	-6%	-21%	6	-11%	-3%
Cc1csc(=Nc2cccnc2)n1CC1CCCCC1	-1%	-12%	-13%	1	-9%	7%
CCOc1ccc(/C(O)=C2/C(=O)C(=O)N(CC3CCCO3)C2c2ccc(C)o2)cc1 (stereo not given)	0%	-4%	-1%	3	-20%	0%
COc1ccc(OCc2cccc(C(=O)Nn3cc([N+](=O)[O-])cn3)c2)cc1	3%	?	-5%	-99*	-6%	4%
COc1ccc(NC(=O)N2CCN(c3ccc([N+](=O)[O-])cc3)CC2)cc1	0%	-7%	-8%	/	-1%	5%[2.34 µM]
Cn1c(=O)c(Nc2ccc(O)cc2)c2c3c(cccc31)C(=O)c1ccccc1-2	-5%	-4%	14µM*[quencher]	-18	7.9µM*	?
O=C(COc1ccccc1)NNc1c2ccccc2nc2ccccc12	-2%	3%	3%	-13	5%	-1%
CCCCCC(=O)Nc1ccc(N2CCN(S(C)(=O)=O)CC2)cc1	5%	-14%	0%	21	-4%	0%
O=C1c2ccccc2-c2onc3c(NCCO)cc(NC4CCCCC4)c1c23	40µM*[fluorescent]	?	11µM*[quencher]	/	7.9µM*	?
COc1ccc(Nc2oc(COc3ccc(Cl)cc3)nc2C#N)cc1	0%	-1%	20µM*[quencher]	0	?	11%
COC(=O)C1CCN(C(=O)/C=C/c2ccccc2)CC1	-2%	7%	1%	-114*	1%	-5%
CCc1nnc(NC(=O)CSc2nc3c(cc2C#N)CCC3)s1	0%	-3%	-16%	?	2µM*	0%
CCc1nnc(NS(=O)(=O)c2ccc(Nc3ccc([N+](=O)[O-])c4nonc34)cc2)s1	-6%	0%	-14%	/	14µM*	4%

High-throughput results (PubChem)
